Compound activity: PubChem, several laboratories
Sampled rows, rich in hits. Any-hit rate of the full collection: about 5.2%.
NRP1-CendR mod: modulators of CendR peptide binding to NRP-1, primary screen, biochemical, fluorescence polarization, uHTS. inhibition, % at 25 µM. FAM-RPARPAR peptide binding to NRP-1. Neuropilin-1 (Homo sapiens), O14786. hit rate 0.85% among 360,000. AID 602438, 2012;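 active = inhibition or corrected inhibition above about 18%, plus a signal ratio from 0.5 to 1.5, limit read from the data, passing the limit was not always enough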
APOBEC3A inh: APOBEC3A ssDNA deaminase inhibitors, primary screen, selectivity assay for APOBEC3G inhibitor project, biochemical, FAM/TAMRA oligo cleavage fluorescence | DNA dC->dU-editing enzyme APOBEC-3A (Homo sapiens), P31941 | AID 493011, 2011 | inhibition, % at 20 µM | recombinant A3A, FAM/TAMRA ssDNA deamination fluorescence | hit rate 0.41% among 330,000;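 active = at least 40% inhibition at 20 µM here, with at most 30% in a related deaminase screen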;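 note: plate controls were A3A with DMSO for no effect and wells lacking A3A enzyme for full effect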
ALR inh: inhibitors of human ALR sulfhydryl oxidase, primary screen, biochemical, H2O2 detection, HRP-luminol luminescence, single point; inhibition, % (test concentration not listed); hit rate 3.8% among 290,000; FAD-linked sulfhydryl oxidase ALR (Homo sapiens), P55789; purified ALR, DTT oxidation;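 active = mean replicate inhibition above about 79%, with every replicate also reaching it, limit read from the data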
Target sequence (P55789 whole entry, looked up): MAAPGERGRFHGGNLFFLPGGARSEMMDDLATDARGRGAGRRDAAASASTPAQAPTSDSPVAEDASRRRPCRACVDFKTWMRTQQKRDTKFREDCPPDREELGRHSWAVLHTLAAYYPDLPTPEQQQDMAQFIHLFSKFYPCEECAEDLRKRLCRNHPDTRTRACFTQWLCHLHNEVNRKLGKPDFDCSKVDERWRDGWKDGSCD
APOBEC3G inh: APOBEC3G DNA deaminase inhibitors, primary screen, biochemical, fluorescence, single-stranded DNA substrate, uHTS. inhibition, % at 20 µM. hit rate 0.28% among 330,000. recombinant A3G, ssDNA deamination FAM/TAMRA fluorescence. AID 493012, 2011. DNA dC->dU-editing enzyme APOBEC-3G (Homo sapiens), Q9HC16;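 active = inhibition of at least 40% at 20 µM, with no more than 30% in the related APOBEC3A deaminase screen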;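 note: plate controls were DMSO wells with A3G for no effect and wells lacking A3G enzyme for full effect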
Target sequence (Q9HC16 whole entry, looked up): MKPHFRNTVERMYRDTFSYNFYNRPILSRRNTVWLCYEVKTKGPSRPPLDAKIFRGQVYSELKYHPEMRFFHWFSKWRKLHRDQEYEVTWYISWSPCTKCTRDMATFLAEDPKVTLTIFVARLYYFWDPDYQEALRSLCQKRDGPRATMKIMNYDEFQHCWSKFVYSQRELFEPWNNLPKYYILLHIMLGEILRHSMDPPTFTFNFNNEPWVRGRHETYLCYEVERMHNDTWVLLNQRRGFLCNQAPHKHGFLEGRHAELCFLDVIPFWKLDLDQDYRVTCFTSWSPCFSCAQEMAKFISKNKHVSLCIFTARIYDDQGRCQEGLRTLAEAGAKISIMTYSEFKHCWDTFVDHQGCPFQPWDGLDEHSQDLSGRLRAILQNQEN
Yeast superoxide: reduction of superoxide in aged yeast, primary screen, HTS; hit rate 0.18% among 330,000; superoxide response (% of plate mean), % at 10 µM; S. cerevisiae aged cells, superoxide DHE fluorescence; active compounds read low;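 active = superoxide response under a set limit, about three screen SD below normal, cut at about 65% in these data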;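 note: yeast aged for seven days with compound at 30 °C before DHE staining; 100% = average MFI of all compound-treated wells on the plate with controls excluded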
M18AAP inhibitor: PfM18AAP inhibitors, malaria aminopeptidase, primary screen, biochemical, QFRET, recombinant enzyme; inhibition, % at 7.35 µM; H-Glu-NHMec fluorogenic cleavage; M18 aspartyl aminopeptidase (Plasmodium falciparum 3D7); AID 1822, 2009; hit rate 1.2% among 290,000;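 active = inhibition above the campaign mean inhibition over all tested compounds plus 3 SD, cut at about 28% in these data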;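 note: 0% = plate median of test compound wells and 100% = 2 mM ZnCl2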
The depositor's hits bear a star; ? = inconclusive; · = no result shown.

SMILES	NRP1-CendR mod	APOBEC3A inh	ALR inh	APOBEC3G inh	Yeast superoxide	M18AAP inhibitor
COc1ccc2nc(SCc3cnc(C)nc3N)[nH]c2c1	5.3	-1.8	-3.0	-7.4	107.6	-6.1
CC(C)CCN1C(=O)c2ccc(C(=O)Nc3ccccc3C(=O)O)cc2C1=O	-6.8	-3.6	97.6*	-7.5	110.6	2.5
Nc1ccc2oc(-c3cccc4ccccc34)nc2c1	1.3	2.5	?	1.8	108.9	1.5
O=C(NCCSc1c[nH]c2ccccc12)C1CC1	3.9	-2.7	98.5*	0.9	92.8	-2.5
Cc1ccc(CNC(=O)Nc2ccc(F)cc2F)n1C	-14.5	·	-7.5	·	105.6	30.3*
CC(C)c1ccc(NC2CCCN(C(=O)CCCn3cncn3)C2)cc1 (stereo not given)	3.5	-5.4	96.2*	-10.2	107.0	3.5
O=C(Cc1ccccc1)N1CCCC1c1ccccc1 (stereo not given)	-1.2	-1.2	-3.7	-5.2	93.0	2.2
COc1cc(-c2nc3ccccn3c2/N=C/c2cc(OC)c(O)cc2Cl)ccc1O	1.0	4.9	94.3*	-1.6	101.4	14.5
CC(C)CN(C(=O)c1ccco1)c1nc2ccccc2s1	-11.1	1.4	5.4	-5.0	91.5	0.2
CN(C)S(=O)(=O)N1CCCC(C(=O)c2ccc(-c3ccccc3)c(F)c2)C1 (stereo not given)	20.0*	-1.4	-3.6	-4.2	92.6	-4.4
CC(C)n1c(O)c(N=NC(=O)CNC(=O)Cc2ccc(Cl)cc2)c2ccccc21	21.2*	-2.7	-41.6	1.4	114.4	-2.5
COc1cc(CNc2ccc(N3CCN(C(C)=O)CC3)cc2)ccc1OCc1ccccc1	-0.1	-2.7	99.2*	-1.2	118.6	6.2
Cc1cccc(NCCC#N)c1	-10.9	-2.5	-1.7	-6.4	101.6	-3.3
N#CC(OC(=O)c1ccccc1)c1ccccc1 (stereo not given)	7.2	·	·	·	·	·
Cn1c(=O)c2c(ncn2CC(=O)OCC(=O)NC(c2ccccc2)c2ccccc2)n(C)c1=O	2.2	-7.3	-6.7	-8.0	80.7	-1.4
CCn1c(-c2cc(Cl)ccc2OC)n[nH]c1=S	1.8	-4.0	92.2*	36.9	119.0	14.5
O=C(C(=O)N1CCCCCC1)c1c[nH]c2ccccc12	-7.8	-4.0	0.7	-3.7	88.8	3.3
Cn1ncc([N+](=O)[O-])c1C(=O)Nc1ccccc1	0.8	-0.7	·	-2.4	102.6	-8.3
COC(=O)c1ccccc1NC(=O)CN(c1ccccc1)S(=O)(=O)N(C)C	7.1	-1.7	3.3	-4.0	88.1	5.0
Nc1c(NCCN2CCCCC2)c2ccccc2oc1=O	-2.2	0.0	0.4	-3.8	96.5	1.9
CN(C)CCNC(=S)Nc1ccc(-c2nc3ccccc3[nH]2)cc1	-7.3	2.4	·	-4.8	92.7	10.4
CCC1CCCCN1C(=O)c1nn2cccnc2c1Cl (stereo not given)	-0.5	-4.2	-4.6	-4.8	102.6	-0.4
CC1CN(c2ccc(NC(=S)Nc3ccc(N4CC(C)OC(C)C4)cc3)cc2)CC(C)O1 (stereo not given)	-6.8	-4.4	97.1*	-5.3	104.4	29.1*
Cc1cc(N)ccc1N1CCCC1	9.3	-10.0	98.4*	28.9	91.8	19.1
COc1ccc(CN2CCN(C(=O)c3cc(OC)c(OC)c(OC)c3)CC2)cc1OC	2.0	-3.0	-3.8	-2.6	115.5	-5.6
SMILES	NRP1-CendR mod	APOBEC3A inh	ALR inh	APOBEC3G inh	Yeast superoxide	M18AAP inhibitor
Cc1cccc(OCC(=O)N(C)CC(=O)Nc2cccc(F)c2)c1C	4.1	-3.6	3.0	-8.4	100.0	·
C/C(=N\O)C1(C)N(O)C(C)(C)C(c2ccc(F)cc2)=[N+]1[O-] (stereo not given)	0.0	2.6	5.4	-5.4	93.8	23.5
CC(C)(C)NC(=O)C1Cc2ccccc2CN1S(=O)(=O)c1ccc(F)cc1 (stereo not given)	2.4	-1.3	-0.2	-4.4	93.1	1.2
C[C@H](NC(=O)CCC1CCC(=O)N1)c1ccccc1 (stereo not given in full)	19.1*	-0.6	-0.8	-11.0	103.7	·
Brc1ccc(-n2cccc2/C=N/n2cnnc2)cc1	1.6	-4.6	-1.3	-10.3	96.9	31.4*
O=C(Cc1cccs1)NNC(=S)NCc1ccc(Cl)cc1	1.0	-2.0	9.0	-4.1	93.8	24.9
Cc1cc(C)n(CCc2nc(-c3ccc(-c4ccccc4)cc3)cs2)n1	4.1	-1.6	-8.6	-3.1	86.1	4.1
CCOc1cccc(-c2cc(C(=O)NN)[nH]n2)c1	-5.7	-1.2	78.6*	-12.2	98.1	3.6
Cc1cccc(C)c1NC(=S)Nc1ccccc1C(=O)NCc1ccco1	3.9	-0.9	-5.0	1.6	107.8	-0.3
CCN(CC)CCn1c(NCc2cccc(OC)c2OC)nc2ccccc21	21.2*	0.5	72.1	-8.2	98.1	0.7
Cc1[nH]c2ccccc2c1CCCO	·	·	98.8*	·	99.1	2.9
COc1cc(C#N)ccc1OC(=O)Cc1cc(OC)c(OC)c(OC)c1	24.7*	-2.7	4.7	-9.6	108.4	-3.9
CC(=O)Nc1ccc(S(=O)(=O)NC(C(=O)O)C2=CCC=CC2)cc1 (stereo not given)	5.7	-3.9	·	-2.3	95.5	-6.2
COc1ccc(N2C(=O)C(F)(F)C2c2ccccc2F)cc1 (stereo not given)	8.4	·	·	·	·	-1.7
CCC(C)(C)NC(=O)/C=C/c1ccccc1[N+](=O)[O-]	-7.2	0.0	95.4*	-1.3	104.0	1.8
Cc1cc(C)nc(NC(=O)NS(=O)(=O)Nc2ccc(Br)cn2)n1	0.5	-3.4	-1.0	-5.0	90.3	-7.5
CCCCN1CCC(=O)NC1=O	-5.2	·	·	·	·	·
COCCOC(=O)CSc1ncccc1-c1nc2cc(C)c(C)cc2[nH]1	1.8	-1.1	98.4*	-1.2	96.1	1.4
C=CCSC1=N/C(=C\c2sccc2C)C(=O)S1	-11.8	-1.8	53.3	-3.5	104.5	-0.6
Cc1[nH]c2ccccc2c1C(=O)C(=O)NCCC1=CCCCC1	-6.7	-1.9	1.9	-7.5	102.4	-8.1
CCOC(=O)Cc1csc(NC(=O)Cc2ccc([N+](=O)[O-])cc2)n1	-4.2	0.5	98.3*	0.3	95.4	2.3
CC(C)n1cnnc1SCC(=O)Nc1ccc(N2CCCCC2)cc1	-1.2	0.4	98.8*	-1.5	97.5	·
CC1(c2ccccc2)NC(=O)N(CC(=O)NCCN2C(=O)S/C(=C\c3cccnc3)C2=O)C1=O (stereo not given)	11.1	·	·	·	·	·
